Reference: paper PMC5892938, “SARNAclust: Semi-automatic detection of RNA protein binding motifs from immunoprecipitation data”
Over roughly 11,000 sequences, “log2 fold change” has its median near 0.00022; the highest 2% begin near 0.34. Some of the results follow.

What follows are sequences tested against GST-SBP-SLBP (stem-loop binding protein) (Homo sapiens, UniProt Q14493 1-270) (assay: targeted RNA Bind-n-Seq; RBNS binding buffer: 25 mM Tris pH 7.5, 150 mM KCl, 3 mM MgCl2, 0.1% Tween, 0.5 mg/mL BSA, 1 mM DTT; 27 nM protein, 750 pM RNA pool; temperature not stated; high values mean tight binding). Conditions: protein: recombinant; tags: N-terminal GST and SBP (pGEX6P1-SBP); structured_RNA.
In short: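 A designed RNA oligo pool, transcribed with T7, was present at 750 pM and incubated in RBNS binding buffer with 27 nM of GST-SBP-tagged protein that had been expressed in Rosetta(DE3) pLysS E. coli and purified with glutathione. After reverse transcription with a 10-nucleotide barcoded primer and PCR, the bound RNA was sequenced as 200-cycle paired-end reads on a MiSeq. Each sequence's binding signal is the DEseq binary-logarithm fold change in read counts, computed after joining reads with FLASH, aligning with HISAT2 and collapsing by barcode.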

Sequence	binding signal [log2 fold change]
GGUCACGUCUCAAUCAACUCAUACGAGGGGGGGAAAACCCCUUUACCCUCUCCAUCAACAGCUCGCAGUCAAG	0.329 ± 0.398
GGUCACGUCUCAAUCAACUCCAUCGAGGGGGGGAAAACCCCUUUACCCUCCAAUUCAACAGCUCGCAGUCAAG	0.49 ± 0.445
GGUCACGUCUCAAUCAACUCAAACGAGGGGGGGAAAACCCCUUUACCCUCCAUAUCAACAGCUCGCAGUCAAG	0.344 ± 0.458
GGUCACGUCUCAAUCAACUCCAUCGAGGGGGGGAAAACCCCUUUACCCUCAAUAUCAACAGCUCGCAGUCAAG	0.429 ± 0.437
GGUCACGUCUCAAUCAACUCAGAAGAGGGGGGGAAAACCCCUUUACCCUCCAAAUCAACAGCUCGCAGUCAAG	0.431 ± 0.433
GGUCACGUCUCAAUCAACUCCAAAGAGGGGGGGAAAACCCCUUUACCCUCACUUUCAACAGCUCGCAGUCAAG	0.398 ± 0.419
GGUCACGUCUCAAUCAACUCCAAAGAGGGGGGGAAAACCCCUUUACCCUCCGCAUCAACAGCUCGCAGUCAAG	0.352 ± 0.42
GGUCACGUCUCAAUCAACUCCAAAGAGGGGGGGAAAACCCCUUUACCCUCCGUUUCAACAGCUCGCAGUCAAG	0.395 ± 0.435
GGUCACGUCUCAAUCAACUCCAAAGAGGGGGGGAAAACCCCUUUACCCUCAACCUCAACAGCUCGCAGUCAAG	0.316 ± 0.391
GGUCACGUCUCAAUCAACUCCAAAGAGGGGGGGAAAACCCCUUUACCCUCCACAUCAACAGCUCGCAGUCAAG	0.399 ± 0.418
GGUCACGUCUCAAUCAACUCCAAAGAGGGGGGGAAAACCCCUUUACCCUCGUCCUCAACAGCUCGCAGUCAAG	0.369 ± 0.406
GGUCACGUCUCAAUCAACUCACACGAGGGGGGGAAAACCCCUUUACCCUCUCUAUCAACAGCUCGCAGUCAAG	0.553 ± 0.407
GGUCACGUCUCAAUCAACUCCAUCGAGGGGGGGAAAACCCCUUUACCCUCACUCUCAACAGCUCGCAGUCAAG	0.322 ± 0.422
GGUCACGUCUCAAUCAACUCAAUCGAGGGGGGGAAAACCCCUUUACCCUCACUCUCAACAGCUCGCAGUCAAG	0.375 ± 0.412
GGUCACGUCUCAAUCAACUCUAUCGAGGGGGGGAAAACCCCUUUACCCUCACACUCAACAGCUCGCAGUCAAG	0.573 ± 0.408
GGUCACGUCUCAAUCAACUCUUCCGAGGGGGGGAAAACCCCUUUACCCUCACUAUCAACAGCUCGCAGUCAAG	0.347 ± 0.442
GGUCACGUCUCAAUCAACUCUCCCGAGGGGGGGAAAACCCCUUUACCCUCACUAUCAACAGCUCGCAGUCAAG	0.31 ± 0.449
GGUCACGUCUCAAUCAACUCUCUCGAGGGGGGGAAAACCCCUUUACCCUCACAAUCAACAGCUCGCAGUCAAG	0.571 ± 0.435

Sequence	binding signal [log2 fold change]
GGUCACGUCUCAAUCAACUCUAUCGAGGGGGGGAAAACCCCUUUACCCUCACAAUCAACAGCUCGCAGUCAAG	0.599 ± 0.418
GGUCACGUCUCAAUCAACUCACACGAGGGGGGGAAAACCCCUUUACCCUCUACCUCAACAGCUCGCAGUCAAG	0.472 ± 0.426
GGUCACGUCUCAAUCAACUCUACAGAGGGGGGGAAAACCCCUUUACCCUCACUCUCAACAGCUCGCAGUCAAG	0.332 ± 0.424
GGUCACGUCUCAAUCAACUCAAUAGAGGGGGGGAAAACCCCUUUGCCCUCAAUCUCAACAGCUCGCAGUCAAG	0.451 ± 0.42
GGUCACGUCUCAAUCAACUCAAUAGAGGGGGGGAAAACCCCUUUGCCCUCGAAAUCAACAGCUCGCAGUCAAG	0.399 ± 0.404
GGUCACGUCUCAAUCAACUCCAUAGAGGGGGGGAAAACCCCUUUGCCCUCGAAAUCAACAGCUCGCAGUCAAG	0.382 ± 0.389
GGUCACGUCUCAAUCAACUCAAUAGAGGGGGGGAAAACCCCUUUGCCCUCAACAUCAACAGCUCGCAGUCAAG	0.421 ± 0.37
GGUCACGUCUCAAUCAACUCAUUAGAGGGGGGGAAAACCCCUUUGCCCUCAUACUCAACAGCUCGCAGUCAAG	0.461 ± 0.451
GGUCACGUCUCAAUCAACUCAUUAGAGGGGGGGAAAACCCCUUUGCCCUCAAAAUCAACAGCUCGCAGUCAAG	0.487 ± 0.428
GGUCACGUCUCAAUCAACUCCUUAGAGGGGGGGAAAACCCCUUUGCCCUCAUACUCAACAGCUCGCAGUCAAG	0.464 ± 0.44
GGUCACGUCUCAAUCAACUCACUAGAGGGGGGGAAAACCCCUUUGCCCUCAUACUCAACAGCUCGCAGUCAAG	0.37 ± 0.365
GGUCACGUCUCAAUCAACUCACUAGAGGGGGGGAAAACCCCUUUGCCCUCCAACUCAACAGCUCGCAGUCAAG	0.317 ± 0.385
GGUCACGUCUCAAUCAACUCAUUAGAGGGGGGGAAAACCCCUUUGCCCUCACCUUCAACAGCUCGCAGUCAAG	0.303 ± 0.392
GGUCACGUCUCAAUCAACUCAUUAGAGGGGGGGAAAACCCCUUUGCCCUCAUCUUCAACAGCUCGCAGUCAAG	0.356 ± 0.431
GGUCACGUCUCAAUCAACUCCAUAGAGGGGGGGAAAACCCCUUUACCCUCAUUUUCAACAGCUCGCAGUCAAG	0.342 ± 0.445
GGUCACGUCUCAAUCAACUCCAUAGAGGGGGGGAAAACCCCUUUGCCCUCAUUUUCAACAGCUCGCAGUCAAG	0.381 ± 0.414
GGUCACGUCUCAAUCAACUCAACAGAGGGGGGGAAAACCCCUUUACCCUCAUUUUCAACAGCUCGCAGUCAAG	0.422 ± 0.451
GGUCACGUCUCAAUCAACUCCAUAGAGGGGGGGAAAACCCCUUUGCCCUCAAUUUCAACAGCUCGCAGUCAAG	0.426 ± 0.447
